Measurements from article PMC5540273 (PLoS ONE, 2017).

These molecules were tested on MARK2. Conditions: concentration: 1 μM, replicates: in singlicate; n = 1.
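Also: KINOMEscan kinase panel screen.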

| SMILES | %Inh |
| --- | --- |
| CNc1nccc(-c2c(-c3ccc(F)cc3)ncn2C2CCN(C)CC2)n1 [SB-222903] | 0% |
| CCn1c(-c2ccncc2)nc2cnccc21 [SB-735216] | 100% |
| Clc1cc(Nc2ncnc3cc[nH]c23)ccc1OCc1ccccn1 | 0% |
| CN1CCC(n2cnc(-c3ccc(F)cc3)c2-c2ccnc(NC3CCNCC3)n2)CC1 [SB-229482] | 13% |
| Fc1ccc(-c2ncn(CCCNCc3ccccc3)c2-c2ccncc2)cc1 | 0% |
| Cc1ccc(NC(=O)c2cccc(C#N)c2)cc1-c1ccc(C(=O)Nc2ccncc2)cc1 [GSK1398463] | 0% |
| O=C(c1ccc(-c2cc(-c3c[nH]nc3-c3ccccn3)ccn2)cc1)N1CCCC1 [GW792479] | 4% |
| Cl.c1ccc(Cn2ccc3cc(Nc4ncnc5ccccc45)ccc32)cc1 [GW275568] | 28% |
| CS(=O)(=O)CCNCc1ccc(-c2ccc3ncnc(Nc4ccc(OCc5ccccc5)c(Cl)c4)c3c2)o1.Cl [GW574783] | 0% |
| CCC(CC)(CC)n1cnc2c(N)ncnc21 [SKF-97620] | 15% |
| CC(C)(C)OC(=O)NC1CCCN(c2cc(-c3ccc4c(N)n[nH]c4c3)nc(N)n2)C1 (centres unmarked) [GSK2286096] | 0% |
| O=C(Nc1ccccc1F)NC1CCN(c2ccnc(Nc3ccc(F)cc3)n2)C1 (centres unmarked) [GSK1379722] | 0% |
| Cl.c1ccc(Cn2ncc3cc(Nc4ncnc5ccccc45)ccc32)cc1 [GW273749] | 0% |
| CC(=O)Nc1n[nH]c2ncc(-c3ccccc3)cc12 [SB-548492] | 5% |
